Measurements taken from the supplement of paper PMC6555819.

Tests used:
Test in all cases: PBM binding z-score (relative to random genomic background probes); higher = stronger binding; sequences stand for … in GC…GCGATTGACAGCGTAGAATGAAGG
[1] = test system: FXR:RXRa (NR concentration 270 nM, RXRa partner concentration 90 nM)
How it was run: (§1)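 Antibodies against each partner of ligand-free nuclear receptor dimers (one per run) detected binding on custom Agilent 4×180K protein-binding microarrays after 1 h incubation. The double-stranded probes had 34-nt variable regions carrying direct-repeat seeds, single-nucleotide variants, half-site ablations and random human genomic background sequences. Binding z-scores, from regression-normalized fluorescence, use the random background probes as reference.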

[2] = test system: LXRa:RXRa (NR concentration 270 nM, RXRa partner concentration 90 nM)
How it was run: as §1

[3] = test system: LXRa homodimer (NR concentration 270 nM)
How it was run: as §1

[4] = test system: LXRb:RXRa (NR concentration 270 nM, RXRa partner concentration 90 nM)
How it was run: as §1

[5] = test system: LXRb homodimer (NR concentration 270 nM)
How it was run: as §1

[6] = test system: PPARa:RXRa (NR concentration 270 nM, RXRa partner concentration 90 nM)
How it was run: as §1

[7] = test system: PPARg:RXRa (NR concentration 180 nM, RXRa partner concentration 90 nM)
How it was run: as §1

[8] = test system: PPARg:RXRa 270nM:90nM, anti-RXR (NR concentration 270 nM, RXRa partner concentration 90 nM)
How it was run: as §1

[9] = test system: PPARg:RXRa 30nM:10nM, anti-RXR (NR concentration 30 nM, RXRa partner concentration 10 nM)
How it was run: as §1

[10] = test system: PPARg:RXRa 90nM:30nM, anti-RXR (NR concentration 90 nM, RXRa partner concentration 30 nM)
How it was run: as §1

[11] = test system: PPARg:RXRa DBDmut IVT, anti-RXR (DBD mutation: RXRa K156A/R161A, NR concentration 270 nM, RXRa partner concentration 90 nM)
How it was run: as §1

[12] = test system: PPARg:RXRa IVT, anti-PPARg (NR concentration 270 nM, RXRa partner concentration 90 nM)
How it was run: as §1

[13] = test system: PPARg DBDmut:RXRa IVT, anti-PPARg (DBD mutation: PPARg1 K132A/R137A, NR concentration 270 nM, RXRa partner concentration 90 nM)
How it was run: as §1

[14] = test system: PPARg DBDmut IVT, anti-PPARg (DBD mutation: PPARg1 K132A/R137A, NR concentration 270 nM)
How it was run: as §1

[15] = test system: PPARg homodimer (NR concentration 180 nM)
How it was run: as §1

[16] = test system: PXR:RXRa (NR concentration 270 nM, RXRa partner concentration 90 nM)
How it was run: as §1

[17] = test system: PXR homodimer (NR concentration 270 nM)
How it was run: as §1

[18] = test system: RARa:RXR (NR concentration 270 nM, RXRa partner concentration 90 nM)
How it was run: as §1

[19] = test system: RARa homodimer (NR concentration 270 nM)
How it was run: as §1

[20] = test system: RARb:RXRa (NR concentration 270 nM, RXRa partner concentration 90 nM)
How it was run: as §1

Sequence	PBM binding z-score [1]	PBM binding z-score [2]	PBM binding z-score [3]	PBM binding z-score [4]	PBM binding z-score [5]	PBM binding z-score [6]	PBM binding z-score [7]	PBM binding z-score [8]	PBM binding z-score [9]	PBM binding z-score [10]	PBM binding z-score [11]	PBM binding z-score [12]	PBM binding z-score [13]	PBM binding z-score [14]	PBM binding z-score [15]	PBM binding z-score [16]	PBM binding z-score [17]	PBM binding z-score [18]	PBM binding z-score [19]	PBM binding z-score [20]
AATACAGGGTCATCGTAGCCCAGAGTACGCACAG	6.98	5.87	2.36	4.47	1	5.89	6.62	6.26	3.25	4.75	3.35	5.25	2.19	2.43	2.47	4.07	0.552	4.59	0.855	4.29
GATACAGGGTCAGCTAGAGGCCAAAGTATGGAAA	5.01	3.57	0.0556	3.09	-0.391	4.59	3.94	3.58	1.03	2.36	1.15	2.73	0.457	0.0688	3.56	4.24	0.247	5.28	0.349	4.25
ACTATTAGTTGAGACGACGGCAACCGATAGGTTG	-0.095	-0.329	-0.396	-0.449	0.14	-0.603	0.568	-0.326	-0.098	-0.21	-0.317	-0.0579	0.669	0.567	0.0844	-0.384	-0.0364	-0.302	0.521	-0.0586
CCTAGCAGGCCAGAGTCACTCAAGCATTTCGCTT	-0.525	-0.329	-0.444	-0.519	-1.47	-0.299	-0.117	-0.25	-0.904	-0.753	0.697	-0.158	-1.34	-1.29	0.134	-0.712	-0.709	-0.507	-0.47	-0.0457
CCTGCTAGGTTATGGTCAGCTAATCTACAGTATG	-0.0301	-0.0994	-0.554	-0.211	-0.277	-0.0739	-0.279	-0.092	-0.295	-0.423	1.28	0.468	-0.113	0.438	-0.1	-0.197	-0.354	-0.233	0.0671	1
CAGCCTAGGTCAGTGCCAGTATAGGAGGAACGTT	0.914	0.456	-0.00279	0.349	-0.648	1.17	0.469	0.475	-0.196	0.0661	1.7	1.05	-1.18	-1.02	0.587	-0.0213	-0.197	0.516	-0.0242	3.17
CGAACTAAGTCAGAACAGGACAGTGAAGGATGAT	-0.105	-0.427	0.0634	-0.842	-0.576	-0.444	0.514	-0.265	0.171	-0.00279	0.607	0.0567	0.659	0.276	0.404	-0.17	0.204	0.137	0.452	-0.103
CGTCCAAGCTCATAGGAGGTCAGTGAAGACAGAT	0.888	1.51	1.08	1.33	-0.0875	1.92	0.491	0.292	-0.158	0.173	0.199	0.722	-0.21	-0.262	1.08	1.59	0.494	1.79	0.761	2.03
CTCGAAAGGTCGTGCTCAGGCGAGTATACCAAAC	5	3.56	-0.183	2.93	-0.132	5.03	2.05	3.49	0.448	1.95	0.449	1.53	0.141	-0.559	0.928	2.68	-0.312	3.16	-0.0786	3.98
ACTCGGAGGACAAAGGTCAGAGCCACGCCAGTGA	4.39	4.56	1.53	3.52	0.161	5.36	8.4	7.54	6.19	8.08	0.449	3.88	0.243	0.0578	3.83	4.03	0.202	5.5	1.68	4.73
GATACAGGCTCAGCTAGAGGCCAGAGTATGGAAA	-0.845	-1.13	-0.652	-1.25	-1.62	-1.21	0.137	-0.746	-0.505	-0.667	-1.07	-0.379	-0.391	-1.01	-0.531	-0.951	-0.872	-0.733	-0.86	-0.294
ATATATAGGTTAAGGGTCATTCAGGTTGGTTCGC	5.73	5.29	4.07	4.88	1.86	6.8	11.9	9.9	10.7	11.7	7.29	7.49	2.46	2.9	4.36	5.67	3.53	6.57	3.52	3.92
TCCGCTAGGTCAGTTGGTCAGCTAACGAGCTGCC	1.2	0.833	-0.36	0.472	-0.0467	1.57	0.233	1.55	1.2	1.49	2.32	2.55	-0.0326	-0.848	0.175	0.233	-0.744	0.687	-0.7	3.44
AGAACGAGGGCAATGAGTTGATTGCACGGGTGGC	0.165	0.157	-0.593	-0.398	-0.715	1.23	1.15	0.624	-0.179	0.252	3.14	2.43	0.337	-0.0138	-0.0601	1.65	6.35	0.166	-0.231	1.89
